Screening data (PubChem BioAssay)
LYPLA1 counter – LYPLA1 inhibitors, primary screen, counter-screen for PME1 inhibitor project, biochemical, fluorescence polarization, FP-Rh probe ABPP; Acyl-protein thioesterase 1 (Homo sapiens), O75608; inhibition, % at 5.9 µM; 320,000 compounds, 0.16% hits; recombinant LYPLA1;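 active means inhibition above the mean of all tested compounds plus 3 SD, set per campaign, cut at about 14% in these data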;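 further: inhibitors block serine hydrolase probe labeling of LYPLA1 so polarization falls; 0% = enzyme with DMSO and 100% = wells lacking LYPLA1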
PAD4 FP inh – human PAD4 inhibitors, primary screen, biochemical, fluorescence polarization, 1536-well format. inhibition, % at 6.36 µM. 330,000 compounds, 0.41% hits. AID 485272, 2010. recombinant PAD4, RCA probe fluorescence polarization;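 active means percent inhibition above a cutoff equal to the mean of all tested compounds plus 3 SD, cut at about 15% in these data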;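 further: 0% = PAD4 with RCA probe and DMSO and 100% = probe without PAD4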
PME-1 inh – PME-1 inhibitors via competitive probe labeling, primary screen, biochemical, fluorescence polarization, FP-Rh probe, HTS; 320,000 compounds, 0.53% hits; recombinant PME-1; inhibition, % at 5.9 µM; Protein phosphatase methylesterase 1 (Homo sapiens), Q9Y570;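 active means inhibition above the campaign mean of all compounds plus 3 SD, cut at about 26% in these data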;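 further: competitive labeling of PME-1 active site by serine hydrolase directed probe; 0% = PME-1 with DMSO and 100% = wells lacking PME-1 enzyme; inhibitors block probe labeling so polarization falls and inhibition rises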
Target sequence (Q9Y570 whole entry, looked up): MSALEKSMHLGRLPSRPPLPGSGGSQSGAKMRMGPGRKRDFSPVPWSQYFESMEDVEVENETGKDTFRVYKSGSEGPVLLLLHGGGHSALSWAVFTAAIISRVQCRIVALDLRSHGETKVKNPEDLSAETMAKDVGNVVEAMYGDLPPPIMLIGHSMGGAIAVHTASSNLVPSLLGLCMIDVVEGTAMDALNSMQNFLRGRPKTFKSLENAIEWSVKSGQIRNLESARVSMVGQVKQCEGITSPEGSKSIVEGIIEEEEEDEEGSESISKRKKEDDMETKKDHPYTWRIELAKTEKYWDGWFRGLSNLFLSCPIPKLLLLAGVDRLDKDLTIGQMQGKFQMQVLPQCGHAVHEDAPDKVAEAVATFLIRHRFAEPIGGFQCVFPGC
LYPLA2 counter – LYPLA2 inhibitors, primary screen, counter-screen for PME1 inhibitor project, biochemical, fluorescence polarization, FP-Rh probe ABPP; 320,000 compounds, 0.38% hits; inhibition, % at 5.9 µM; Acyl-protein thioesterase 2 (Homo sapiens), O95372; recombinant LYPLA2;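 active means inhibition above the screen-wide mean plus 3 SD, limit set per campaign, cut at about 26% in these data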;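 further: 0% = LYPLA2 with DMSO and 100% = wells lacking LYPLA2 enzyme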
GSTO1 inh – inhibitors of recombinant GSTO1, primary screen, counter-screen for RBBP9 inhibitor project, biochemical, fluorescence polarization; 300,000 compounds, 1.1% hits; inhibition, % at 5.96 µM; Glutathione S-transferase omega-1 (Homo sapiens), P78417; activity-based probe fluorescence polarization;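 active means inhibition above the campaign mean inhibition plus 3 SD, cut at about 35% in these data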;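 further: 0% = GSTO1-1 with DMSO and 100% = wells lacking GSTO1-1 enzyme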
Target sequence (P78417 whole entry, looked up): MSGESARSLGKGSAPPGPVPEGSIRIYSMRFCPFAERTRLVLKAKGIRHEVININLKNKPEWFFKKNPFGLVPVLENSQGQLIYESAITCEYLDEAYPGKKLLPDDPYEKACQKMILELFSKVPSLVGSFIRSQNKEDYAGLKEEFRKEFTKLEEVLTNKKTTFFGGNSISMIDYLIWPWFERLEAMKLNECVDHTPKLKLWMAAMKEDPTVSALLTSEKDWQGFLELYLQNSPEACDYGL
Fam108B inh – mouse Fam108B serine hydrolase inhibitors, primary screen, counter-screen for RBBP9 inhibitor project, biochemical, fluorescence polarization; recombinant Fam108B, FP-Rh probe fluorescence polarization; inhibition, % at 9.51 µM; 300,000 compounds, 0.33% hits; AID 1947, 2009;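 active means inhibition above the screen mean inhibition plus 3 SD, computed separately per campaign, cut at about 18% in these data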;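 further: inhibitors lower polarization as less probe binds the enzyme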
The depositor's hits bear a star. Rows were chosen to be rich in hits. Some 1.8% of all compounds tested hit in one or more screens of this group.

Results for COc1ccc(NC(=O)C(=O)c2cn(CC(=O)N3CCCC3)c3ccccc23)cc1 ?
LYPLA1 counter: 1; PAD4 FP inh: 2; PME-1 inh: -11; LYPLA2 counter: -2; GSTO1 inh: 2; Fam108B inh: -3

Results for CCCCCCC(=O)Nc1nc(C)c(-c2csc(Nc3cc(OC)ccc3OC)n2)s1 ?
LYPLA1 counter: -13; PAD4 FP inh: -3; PME-1 inh: 35*; LYPLA2 counter: -2; GSTO1 inh: 6; Fam108B inh: 11

Results for CCN(C[C@H]1N[C@@](C)(C(=O)OC)[C@H]2C(=O)N(C)C(=O)[C@@H]12)C(=O)COC ?
PAD4 FP inh: -8

Results for Nc1c(C(=O)Nc2ccc(Br)cc2)sc2nc(-c3ccco3)ccc12 ?
LYPLA1 counter: -22; PAD4 FP inh: -16; PME-1 inh: 36*; LYPLA2 counter: -14; GSTO1 inh: 0; Fam108B inh: 14

What do the screens show for `CN(C)C1=NCCN1CCC1CCCCC1`?
LYPLA1 counter: 5; PAD4 FP inh: -2; PME-1 inh: -2; LYPLA2 counter: -4; GSTO1 inh: 1; Fam108B inh: 2

How did COC(C[C@@H]1O[C@H]1C(=O)[C@@H](C)OCc1ccccc1)OC do in these assays?
LYPLA1 counter: 1; PAD4 FP inh: -3; PME-1 inh: -3; LYPLA2 counter: -4; GSTO1 inh: 0; Fam108B inh: -1

What do the screens show for `O=C(NNC(=O)c1cc(O)c(O)c(O)c1)NC1CCCCC1`?
LYPLA1 counter: 1; PAD4 FP inh: 2; PME-1 inh: 5; LYPLA2 counter: 4; GSTO1 inh: 36*; Fam108B inh: 4

Results for COc1ccc(/C=c2\s/c(=C/C(=O)c3ccc(C)cc3)[nH]c2=O)c(OC)c1 ?
LYPLA1 counter: -13; PAD4 FP inh: -10; PME-1 inh: 27*; LYPLA2 counter: -28; GSTO1 inh: 28; Fam108B inh: -3

Results for CCOC(=O)c1c2ccc(OCC(=O)NN)cc2n2ccccc12 ?
LYPLA1 counter: 4; PAD4 FP inh: -2; PME-1 inh: 8; LYPLA2 counter: 4; GSTO1 inh: 40*; Fam108B inh: 2

How did CCOc1ccccc1N1C(=O)CC(Nc2ccc(N3CCOCC3)cc2)C1=O (stereo unspecified) do in these assays?
LYPLA1 counter: 0; PAD4 FP inh: 19*; PME-1 inh: -1; LYPLA2 counter: 8; GSTO1 inh: 20; Fam108B inh: 1

What do the screens show for `CCOc1ccc(S(=O)(=O)N=C(c2ccccc2)N2CCOCC2)cc1`?
PAD4 FP inh: -2

Results for CCN(c1ccccc1)S(=O)(=O)c1ccc(C(=O)N2CCN(c3ccccc3)CC2)cc1 ?
PAD4 FP inh: 4

How did O=C(CNc1ccccc1)N/N=C/c1c(O)ccc2ccccc12 do in these assays?
LYPLA1 counter: -8; PAD4 FP inh: -1; PME-1 inh: 38*; LYPLA2 counter: 8; GSTO1 inh: 11; Fam108B inh: 6

What do the screens show for `CC(=O)C1=C(c2ccccc2)NC(=O)NC1c1ccc(O)c(O)c1` (stereo unspecified)?
LYPLA1 counter: -3; PAD4 FP inh: -4; PME-1 inh: -1; LYPLA2 counter: -9; GSTO1 inh: 37*; Fam108B inh: 2

Results for CC(C)(C)OC(=O)NCCCC1=CC2=CC(=O)C(C)(OC(=O)c3ccc(Cl)nc3)C(=O)C2=CO1 (stereo unspecified) ?
LYPLA1 counter: 18*; PAD4 FP inh: 25*; PME-1 inh: 25; LYPLA2 counter: 16; GSTO1 inh: 22; Fam108B inh: 7

Results for COc1cc(/C=N/NC(=O)c2ccc3c(c2)OCCO3)c(Br)c(Br)c1O ?
LYPLA1 counter: 4; PAD4 FP inh: 1; PME-1 inh: 45*; LYPLA2 counter: 3; GSTO1 inh: 17; Fam108B inh: 8

How did Cc1ccc(C)c(C(=O)COC(=O)c2ccc(C)c(S(=O)(=O)N3CCOCC3)c2)c1 do in these assays?
LYPLA1 counter: -3; PAD4 FP inh: -12; PME-1 inh: 5; LYPLA2 counter: -6

How did Oc1c(C=NCc2ccncc2)sc2ccccc12 do in these assays?
LYPLA1 counter: -5; PAD4 FP inh: 16*; PME-1 inh: 2; LYPLA2 counter: -7; GSTO1 inh: 4; Fam108B inh: -4

How did CC1=C(C(=O)OCc2ccccc2)C(/C=C/c2ccccc2)NC(=S)N1 (stereo unspecified) do in these assays?
LYPLA1 counter: -9; PAD4 FP inh: -1; PME-1 inh: -9; LYPLA2 counter: 49*; GSTO1 inh: -7; Fam108B inh: -6

How did CCOC(=O)C1CCCN(S(=O)(=O)c2ccc3c(c2)CC(C)N3C(=O)C2CC2)C1 (stereo unspecified) do in these assays?
LYPLA1 counter: 5; PAD4 FP inh: 1; PME-1 inh: 4; LYPLA2 counter: -4; GSTO1 inh: 3; Fam108B inh: 2

How did CC(=O)Cc1cc(O)c2ccccc2c1OC(=O)c1ccc(Br)cc1 do in these assays?
LYPLA1 counter: -3; PAD4 FP inh: -12; PME-1 inh: 28*; LYPLA2 counter: -6; GSTO1 inh: 29; Fam108B inh: 2

Results for CCSc1ccccc1C(=O)N1CCC2(CC1)CC(=O)c1ccccc1O2 ?
LYPLA1 counter: 3; PAD4 FP inh: 5; PME-1 inh: 15; LYPLA2 counter: 5; GSTO1 inh: 15; Fam108B inh: 9

What do the screens show for `O=C(/C=C/c1ccc(O)cc1)c1c(O)cc(O)cc1O`?
LYPLA1 counter: 1; PAD4 FP inh: -6; PME-1 inh: 0; LYPLA2 counter: 11; GSTO1 inh: 13; Fam108B inh: 2

What do the screens show for `Cc1cc(C(=O)COc2ccccc2C(N)=O)c(C)n1C`?
LYPLA1 counter: 3; PAD4 FP inh: 10; PME-1 inh: 1; LYPLA2 counter: 7; GSTO1 inh: -4; Fam108B inh: -4

What do the screens show for `COc1ccc(-n2c(N)c(C(=O)NCc3ccco3)c3nc4ccccc4nc32)c(OC)c1`?
LYPLA1 counter: -6; PAD4 FP inh: 1; PME-1 inh: -10; LYPLA2 counter: -23; GSTO1 inh: 37*; Fam108B inh: -6

What do the screens show for `C/C(=N\NC(=O)c1ccc(N/N=C(\C)c2ccc(O)cc2)cc1)c1ccc(O)cc1`?
LYPLA1 counter: -7; PAD4 FP inh: -1; PME-1 inh: 28*; LYPLA2 counter: 3; GSTO1 inh: -19; Fam108B inh: 16

How did Cc1ccc(N/C=C(/C#N)c2ccsc2)cc1 do in these assays?
LYPLA1 counter: 1; PAD4 FP inh: -1; PME-1 inh: 10; LYPLA2 counter: 0; GSTO1 inh: -5; Fam108B inh: 4
